Screening results (PubChem)
The list is not random: actives were taken first. Their share in the collection is about 3.5%.
RE007 growth inh = less growth of the S. pombe RE007 Vpr strain; S. pombe RE007 Vpr strain, BacTiter-Glo ATP luminescence, 24 h; Potency, µM (titrated, usually from 92.2 µM), for inactives: top-dose activity change, negative = less growth, usual class: inhibitors; 360,000 tested, 0.21% active; AID 651644; active means well fitted falling curve with a large enough effect; inconclusive means small, poorly fitted or top-dose-only effect; inactive means no such curve, though single readings can be large or run the other way; further: on the % scale 0 is the no-effect control and ±100 the full control effect; nearly all actives have a fitted effect of over 50% in size
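Fission yeast strain RE007, carrying one chromosomally integrated HIV-1 vpr copy, was seeded at OD 0.01 in PMG+AL medium with 23 nL pinned compound. After 24 h at 30 °C and 99% humidity, viability was read by BacTiter-Glo luminescence.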
NS1 function inh = inhibitors of influenza NS1 protein function; Potency, µM (top dose mostly 46.1 µM), for the others: at the top dose activity, positive = more growth; AID 2326; 270,000 tested, 0.4% active; calls by dose curve; further: actives are rising curves; nearly all actives have a fitted effect of over 50% in size
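In this qHTS, NS1 from influenza A is expressed in budding yeast, where it slows growth. Cells are switched from glucose to 2% galactose medium (pH 6.0, -URA), treated with compound, and growth recovery is read at OD600.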
LmPK inhibitor = LmPK (Leishmania mexicana) enzyme inhibition | Q27686 | purified LmPK, Kinase-Glo ATP luminescence, 1 h | Potency, µM (doses to about 57.5 µM), for inactives: top-dose activity change, negative = inhibition, hits mostly inhibitors | 290,000 tested, 0.37% active | AID 1721; further: on the % scale 0 is the no-effect control and ±100 the full control effect
Target sequence (Q27686 whole entry, looked up): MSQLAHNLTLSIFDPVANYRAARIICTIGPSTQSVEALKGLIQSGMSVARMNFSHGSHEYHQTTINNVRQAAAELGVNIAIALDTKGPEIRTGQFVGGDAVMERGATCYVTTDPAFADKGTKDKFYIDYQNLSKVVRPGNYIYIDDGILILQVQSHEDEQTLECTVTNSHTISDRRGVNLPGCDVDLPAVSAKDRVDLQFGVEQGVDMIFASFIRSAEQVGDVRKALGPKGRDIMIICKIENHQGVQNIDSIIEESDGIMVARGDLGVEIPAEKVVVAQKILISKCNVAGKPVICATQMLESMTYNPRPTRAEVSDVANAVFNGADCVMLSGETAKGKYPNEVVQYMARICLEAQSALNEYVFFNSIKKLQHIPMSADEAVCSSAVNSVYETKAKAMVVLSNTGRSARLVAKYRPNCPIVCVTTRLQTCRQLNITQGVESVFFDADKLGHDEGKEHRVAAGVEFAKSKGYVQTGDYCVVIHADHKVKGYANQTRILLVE
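Purified LmPK (0.1 nM) with 0.5 mM PEP and 0.1 mM ADP in imidazole buffer pH 7.2 with MgCl2/KCl, 1 h at room temperature. ATP formed was read by luciferase luminescence and normalized to no-enzyme and uninhibited controls.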
Tb PYK inh = T. brucei pyruvate kinase inhibition; TbPYK enzyme, Kinase-Glo Plus ATP luminescence, 45 min; Potency, µM (series often up to 76.8 µM), for inactives: at the top dose activity, negative = inhibition, most hits filed as inhibitors; 410,000 tested, 0.12% active; further: on the % scale 0 is the no-effect control and ±100 the full control effect; nearly all actives have a fitted effect of over 50% in size
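In this concentration-response screen, enzyme-free wells defined baseline while DMSO plates tracked drift. Each reaction combined TbPYK, substrate, compound and 130 uM ADP for 45 min at room temperature. Kinase-Glo Plus luminescence gave the signal.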
Sm TGR block = inhibitors of Schistosoma mansoni thioredoxin glutathione reductase. Q962Y6. purified TGR, DTNB reduction, TNB absorbance 405 nm. Potency, µM (top dose mostly 114 µM), without a hit: at the highest dose activity change, negative = inhibition, hits mostly inhibitors. 360,000 tested, 3% active. AID 485364; further: on the % scale 0 is the no-effect control and ±100 the full control effect; nearly all actives have a fitted effect of over 60% in size
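First, TGR (20 nM dispensed) and NADPH were mixed with compound. Second, a 15 min room-temperature incubation followed. Third, further NADPH and then DTNB were added to start the reaction. Finally, TNB absorbance was monitored kinetically.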
Giardia FBPA inh = Giardia lamblia aldolase inhibition | A8B2U2 | purified Giardia FBPA | Potency, µM (titrated, usually from 59.6 µM), without a hit: top-dose activity, negative = inhibition, hits mostly inhibitors | 290,000 tested, 0.71% active | AID 2451; further: on the % scale 0 is the no-effect control and ±100 the full control effect; nearly all actives have a fitted effect of over 55% in size
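40 nM FBPA preincubated 10 min at RT with compound (up to 57.5 uM final), then substrate plus GAPDH/TPI/NAD/arsenate coupling and diaphorase/resazurin added. Fluorescence read after 20 min at RT, 525/598 nm.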
* = called active by the depositor; [ ] = remark or other dose. Unless noted, the call rests on the fitted dose curve; in most records, active means well fitted curve in the direction sought with a large enough effect; inconclusive means small, poorly fitted or top-dose-only effect, or another doubt; inactive means no such curve, though single readings can be large; an effect the other way counts as inactive or inconclusive. Potency means the concentration at half of the fitted maximal effect.

`COC(=O)c1ccc(CSc2nnc3ccc4ccccc4n23)cc1` gave Tb PYK inh 0% and Sm TGR block -9%.
For CCOC(=O)c1sc(NC(=O)CSc2nnc(-c3ccco3)n2CC)c(C(=O)OCC)c1C the results were RE007 growth inh 0%, NS1 function inh 27%, LmPK inhibitor 10%, Tb PYK inh -12%, Sm TGR block 20µM* and Giardia FBPA inh 0%.
Cc1cc(Sc2nnc(N)s2)c2ccccc2n1 was read as RE007 growth inh 11%, NS1 function inh 10%, LmPK inhibitor -5%, Tb PYK inh -2%, Sm TGR block 4µM* and Giardia FBPA inh -1%.
Screening O=C1CC(N2CCN(c3ccccc3Cl)CC2)C(=O)N1c1cccc(F)c1 (stereo not drawn) returned RE007 growth inh 35µM*, NS1 function inh -29%, LmPK inhibitor 0%, Tb PYK inh 2%, Sm TGR block 40µM* and Giardia FBPA inh 3%.
`Cc1ccc(NC(=O)C2CCCN(c3cnccn3)C2)cc1Cl` (stereo not drawn) gave Tb PYK inh 0% and Sm TGR block 3%.
`C=CCNC1=C(Cl)C(=O)N(Cc2ccccc2)C1=O` gave RE007 growth inh 48%, NS1 function inh -17%, LmPK inhibitor -2%, Tb PYK inh -6%, Sm TGR block 40µM* and Giardia FBPA inh 2%.
Cc1cc(C)n(CCNC(=O)CC2C(=O)NCCN2Cc2ccccc2C(F)(F)F)n1 (stereo not drawn) was read as RE007 growth inh 3%, NS1 function inh 1%, LmPK inhibitor -3%, Tb PYK inh -8%, Sm TGR block 35µM* and Giardia FBPA inh -18%.
`COc1cccc(NC(=O)N2CCC(CN3CCOCC3)CC2)c1` gave Tb PYK inh 2% and Sm TGR block -1%.
COc1ccc(Nc2ccc(OC)cc2)cc1 was read as RE007 growth inh -24%, NS1 function inh -4%, LmPK inhibitor -12%, Tb PYK inh 8%, Sm TGR block 40µM* and Giardia FBPA inh inconclusive.
`COc1ccc(NC(=O)/C(Cl)=C(/Cl)S(=O)Cc2ccccc2Cl)cn1` (stereo not drawn) gave RE007 growth inh inconclusive, LmPK inhibitor -9%, Tb PYK inh 30%, Sm TGR block 0.089µM* and Giardia FBPA inh -1%.
Screening COc1cccc(-c2cc(C(=O)Nc3nc4ccccc4s3)c3ccccc3n2)c1 returned RE007 growth inh -17%, NS1 function inh 26%, LmPK inhibitor 0%, Tb PYK inh 3%, Sm TGR block -21% and Giardia FBPA inh 1%.
For Cc1ccc(-c2nc(CN3CCCCC3)cc(CN3CCCCC3)c2O)cc1 the results were RE007 growth inh -1%, NS1 function inh 3%, LmPK inhibitor 1%, Tb PYK inh -4%, Sm TGR block 20µM* and Giardia FBPA inh -28%.
For Cc1ccc(C)c(-n2c(-c3cccnc3)n[nH]c2=S)c1 the results were RE007 growth inh 9%, NS1 function inh 6%, LmPK inhibitor -28%, Tb PYK inh inconclusive and Giardia FBPA inh inconclusive.
For Cc1ccc(N2C(=O)[C@@H]3C(c4ccc(F)cc4)=NO[C@@H]3C2=O)cc1 the results were RE007 growth inh -2%, NS1 function inh -32%, LmPK inhibitor -3%, Tb PYK inh 3%, Sm TGR block -8% and Giardia FBPA inh 4%.
Screening Cc1ccc(-n2ncc(Br)c(Br)c2=O)cc1 returned RE007 growth inh 16µM*, NS1 function inh -63%, LmPK inhibitor -5%, Tb PYK inh -1%, Sm TGR block 6.3µM* and Giardia FBPA inh 6%.
`COc1cc2c(cc1OC)C1=C(C#N)COCN1CC2` gave RE007 growth inh 5%, NS1 function inh 13%, LmPK inhibitor 2%, Tb PYK inh -8%, Sm TGR block 20µM* and Giardia FBPA inh inconclusive.
Screening c1ccc2c(c1)OCC(C1=NCCN1)O2 (stereo not drawn) returned RE007 growth inh -17%[18.4 µM], NS1 function inh 12%, LmPK inhibitor 5%, Tb PYK inh -2%, Sm TGR block -23% and Giardia FBPA inh -7%.
